Records with an inconclusive call do not appear. The source made the active and inactive calls. The calls were made as follows: active = hit-call score of the fitted dose curve at least 0.9, where 1 is the maximum; inconclusive = response in the unintended direction; inactive = score below 0.9.
Legend:
[1] = target: human AMP-activated Protein Kinase, alpha 1 (AMPKa1), PRKAA1 (gene 5562) (UniProt Q13131); experiment: NVS_ENZ_hAMPKa1: NovaScreen (NVS) Enzymatic Assay for human AMP-activated Protein Kinase, alpha 1 (AMPKa1) (AID 2283130)
Chain of human AMP-activated Protein Kinase, alpha 1 (AMPKa1), PRKAA1 (gene 5562) (Q13131 whole entry, looked up): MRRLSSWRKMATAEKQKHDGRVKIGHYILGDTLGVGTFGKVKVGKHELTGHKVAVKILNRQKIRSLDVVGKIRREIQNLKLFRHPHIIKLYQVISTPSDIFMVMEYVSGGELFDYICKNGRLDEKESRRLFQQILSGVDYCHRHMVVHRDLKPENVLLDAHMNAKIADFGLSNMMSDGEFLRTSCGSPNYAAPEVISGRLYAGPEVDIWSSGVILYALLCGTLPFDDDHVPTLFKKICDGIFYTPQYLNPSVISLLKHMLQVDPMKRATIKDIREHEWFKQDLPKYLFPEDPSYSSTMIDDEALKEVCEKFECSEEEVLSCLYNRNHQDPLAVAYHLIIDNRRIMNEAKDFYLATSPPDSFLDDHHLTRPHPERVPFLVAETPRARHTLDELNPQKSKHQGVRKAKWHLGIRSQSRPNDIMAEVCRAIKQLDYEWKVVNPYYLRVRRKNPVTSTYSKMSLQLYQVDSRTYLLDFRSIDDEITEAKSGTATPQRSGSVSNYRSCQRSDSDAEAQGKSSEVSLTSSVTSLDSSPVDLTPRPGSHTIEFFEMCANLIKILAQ
How it was run: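 Recombinant human AMPKα1 activity was measured cell-free by fluorescent substrate conversion with electrophoretic mobility-shift separation, 1 h after dosing. Duplicate single-point screening was at 25 uM; actives (≥30% inhibition) were retested in concentration-response up to 50 uM.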

[2] = target: human Fibroblast Growth Factor Receptor 1 (FGFR1), FGFR1 (gene 2260) (UniProt P11362); experiment: NVS_ENZ_hFGFR1: NovaScreen (NVS) Enzymatic Assay for human Fibroblast Growth Factor Receptor 1 (FGFR1) (AID 2283159);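 as to AC50: hits lower the signal so potencies describe inhibitors of the kinase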
Chain of human Fibroblast Growth Factor Receptor 1 (FGFR1), FGFR1 (gene 2260) (P11362 whole entry, looked up): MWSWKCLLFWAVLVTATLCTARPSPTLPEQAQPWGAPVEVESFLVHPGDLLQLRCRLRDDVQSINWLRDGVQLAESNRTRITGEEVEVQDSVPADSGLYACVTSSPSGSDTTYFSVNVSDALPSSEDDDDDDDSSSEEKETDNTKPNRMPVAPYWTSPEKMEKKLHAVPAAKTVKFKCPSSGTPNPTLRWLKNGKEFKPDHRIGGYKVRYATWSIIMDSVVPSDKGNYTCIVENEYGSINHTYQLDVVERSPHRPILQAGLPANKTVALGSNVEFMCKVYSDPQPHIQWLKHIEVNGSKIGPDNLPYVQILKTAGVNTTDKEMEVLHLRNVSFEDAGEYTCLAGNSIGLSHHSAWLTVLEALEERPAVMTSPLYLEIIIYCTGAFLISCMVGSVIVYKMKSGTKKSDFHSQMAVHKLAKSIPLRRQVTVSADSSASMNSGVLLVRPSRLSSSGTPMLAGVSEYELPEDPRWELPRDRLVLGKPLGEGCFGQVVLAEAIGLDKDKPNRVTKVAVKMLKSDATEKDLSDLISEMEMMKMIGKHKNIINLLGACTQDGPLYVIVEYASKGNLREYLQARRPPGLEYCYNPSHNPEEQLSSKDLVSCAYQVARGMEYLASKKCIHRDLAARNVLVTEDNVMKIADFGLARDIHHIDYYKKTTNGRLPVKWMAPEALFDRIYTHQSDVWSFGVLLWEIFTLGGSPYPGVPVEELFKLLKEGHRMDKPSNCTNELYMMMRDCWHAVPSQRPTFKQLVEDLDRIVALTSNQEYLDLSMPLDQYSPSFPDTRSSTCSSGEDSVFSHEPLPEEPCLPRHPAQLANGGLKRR
How it was run: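 Cell-free recombinant kinase with fluorescent substrate, product separated by electrophoretic mobility shift; read 1 hour after dosing, loss of signal relative to DMSO. Initial screen in duplicate at 25 uM, actives followed in concentration series.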

[3] = target: human Phosphatase and Tensin Homolog (PTEN), PTEN (gene 5728) (UniProt P60484); experiment: NVS_ENZ_hPTEN: NovaScreen (NVS) Enzymatic Assay for human Phosphatase and Tensin Homolog (PTEN) (AID 2283203)
How it was run: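 Cell-free recombinant human PTEN with fluorescent substrate; product separated by electrophoretic mobility shift and read by fluorescence 1 h after dosing. Primary screen in duplicate at 25 uM, actives followed in concentration series versus DMSO.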

[4] = target: human Protein Tyrosine Phosphatase Non-receptor Type 2 (PTPN2), PTPN2 (gene 5771) (UniProt P17706); experiment: NVS_ENZ_hPTPN2: NovaScreen (NVS) Enzymatic Assay for human Protein Tyrosine Phosphatase Non-receptor Type 2 (PTPN2) (AID 2283207)
How it was run: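 Cell-free recombinant enzyme with fluorescent substrate, product separated by electrophoretic mobility shift; read 1 h after dosing. Primary screen single concentration (25 uM) in duplicate; actives followed in concentration series; loss of signal versus DMSO.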

[5] = target: human Tyrosine Protein Kinase Receptor Tie-2 (Tie2), TEK (gene 7010) (UniProt Q02763); experiment: NVS_ENZ_hTie2: NovaScreen (NVS) Enzymatic Assay for human Tyrosine Protein Kinase Receptor Tie-2 (Tie2) (AID 2283225)
Chain of human Tyrosine Protein Kinase Receptor Tie-2 (Tie2), TEK (gene 7010) (Q02763 whole entry, looked up): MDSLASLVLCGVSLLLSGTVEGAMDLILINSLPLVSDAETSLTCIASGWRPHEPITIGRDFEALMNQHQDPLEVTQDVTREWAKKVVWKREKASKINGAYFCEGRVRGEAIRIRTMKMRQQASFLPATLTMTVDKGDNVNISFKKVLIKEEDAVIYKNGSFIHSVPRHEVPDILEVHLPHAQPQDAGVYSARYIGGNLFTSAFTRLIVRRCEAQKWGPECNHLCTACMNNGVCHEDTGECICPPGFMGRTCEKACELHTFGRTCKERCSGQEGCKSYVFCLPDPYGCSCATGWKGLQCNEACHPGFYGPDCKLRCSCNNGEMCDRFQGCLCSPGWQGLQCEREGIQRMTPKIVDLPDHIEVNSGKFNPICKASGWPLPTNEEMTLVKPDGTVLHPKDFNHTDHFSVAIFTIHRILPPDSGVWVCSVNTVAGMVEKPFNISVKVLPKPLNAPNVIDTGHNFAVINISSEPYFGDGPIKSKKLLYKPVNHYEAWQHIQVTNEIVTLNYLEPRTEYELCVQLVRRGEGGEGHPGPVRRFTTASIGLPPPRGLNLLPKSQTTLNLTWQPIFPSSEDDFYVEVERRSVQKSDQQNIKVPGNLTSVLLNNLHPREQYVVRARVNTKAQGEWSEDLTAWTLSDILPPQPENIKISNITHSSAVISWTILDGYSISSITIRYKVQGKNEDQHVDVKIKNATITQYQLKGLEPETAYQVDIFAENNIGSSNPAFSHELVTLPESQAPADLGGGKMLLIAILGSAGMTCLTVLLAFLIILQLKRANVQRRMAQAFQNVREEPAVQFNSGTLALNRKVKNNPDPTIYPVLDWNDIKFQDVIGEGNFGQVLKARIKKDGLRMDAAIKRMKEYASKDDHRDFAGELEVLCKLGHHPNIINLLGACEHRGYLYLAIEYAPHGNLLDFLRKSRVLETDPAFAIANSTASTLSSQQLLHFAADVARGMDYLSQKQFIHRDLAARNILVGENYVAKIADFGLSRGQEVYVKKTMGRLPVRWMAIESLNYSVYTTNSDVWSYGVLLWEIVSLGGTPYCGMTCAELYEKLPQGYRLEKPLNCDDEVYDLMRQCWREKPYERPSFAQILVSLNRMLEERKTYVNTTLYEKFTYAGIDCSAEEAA
How it was run: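 Recombinant human Tie2 kinase activity was read cell-free by fluorescence with electrophoretic mobility shift, 1 hour after dosing. The screen used 25 uM in duplicate, then concentration-response up to 50 uM. Signal loss was scored against DMSO.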

[6] = target: Bile acid receptor (Homo sapiens) (UniProt Q96RI1); experiment: NVS_NR_hFXR_Agonist: NovaScreen (NVS) Nuclear Receptor Binding Assay for human Farnesoid X Receptor Agonism (FXR) (AID 2283347)
How it was run: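 Cell-free TR-FRET binding assay with extracted human FXR protein, agonist format, read 1 h after dosing. Primary screen at 25 uM single concentration in duplicate, actives retested in concentration series; gain of signal versus DMSO.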

[7] = target: human Acetylcholinesterase (AChE), ACHE (gene 43) (UniProt P22303); experiment: NVS_ENZ_hAChE: NovaScreen (NVS) Enzymatic Assay for human Acetylcholinesterase (AChE) (AID 2283129)
Chain of human Acetylcholinesterase (AChE), ACHE (gene 43) (P22303 whole entry, looked up): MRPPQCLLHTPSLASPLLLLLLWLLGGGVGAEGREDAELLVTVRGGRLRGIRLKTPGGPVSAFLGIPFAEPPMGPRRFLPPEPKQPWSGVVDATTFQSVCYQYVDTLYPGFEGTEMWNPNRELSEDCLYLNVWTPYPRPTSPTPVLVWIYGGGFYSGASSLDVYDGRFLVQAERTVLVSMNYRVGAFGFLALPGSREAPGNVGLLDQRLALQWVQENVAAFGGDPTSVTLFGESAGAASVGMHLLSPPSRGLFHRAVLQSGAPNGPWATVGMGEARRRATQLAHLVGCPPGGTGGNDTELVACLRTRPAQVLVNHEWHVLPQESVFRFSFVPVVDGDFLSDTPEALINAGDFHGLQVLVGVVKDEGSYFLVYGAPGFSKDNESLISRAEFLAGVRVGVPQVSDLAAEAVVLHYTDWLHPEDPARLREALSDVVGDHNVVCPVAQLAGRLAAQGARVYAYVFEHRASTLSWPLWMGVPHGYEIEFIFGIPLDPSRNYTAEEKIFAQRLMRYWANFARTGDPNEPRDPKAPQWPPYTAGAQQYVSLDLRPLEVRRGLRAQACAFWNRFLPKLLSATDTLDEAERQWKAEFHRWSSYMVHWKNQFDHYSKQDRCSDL
How it was run: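 Cell-free colorimetric enzyme-activity assay; compounds read 0.33 hour after dosing, loss of signal vs DMSO baseline. Primary screen in duplicate at 25 uM single concentration, with active compounds retested in concentration series.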

[8] = target: human MET Proto-Oncogene, Receptor Tyrosine Kinase (MET), MET (gene 4233) (UniProt P08581); experiment: NVS_ENZ_hMet: NovaScreen (NVS) Enzymatic Assay for human MET Proto-Oncogene, Receptor Tyrosine Kinase (MET) (AID 2283180)
How it was run: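 Cell-free MET kinase assay using recombinant protein and fluorescent substrate, with mobility-shift separation; read 1 h after dosing. Primary duplicate at 25 uM; actives in singleton concentration-response to 50 uM maximum. Signal loss versus DMSO.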

[9] = target: human Mitogen-Activated Protein Kinase 1 (MAPK 1), MAPK1 (gene 5594) (UniProt P28482); experiment: NVS_ENZ_hMAPK1: NovaScreen (NVS) Enzymatic Assay for human Mitogen-Activated Protein Kinase 1 (MAPK 1) (AID 2283175)
Chain of human Mitogen-Activated Protein Kinase 1 (MAPK 1), MAPK1 (gene 5594) (P28482 whole entry, looked up): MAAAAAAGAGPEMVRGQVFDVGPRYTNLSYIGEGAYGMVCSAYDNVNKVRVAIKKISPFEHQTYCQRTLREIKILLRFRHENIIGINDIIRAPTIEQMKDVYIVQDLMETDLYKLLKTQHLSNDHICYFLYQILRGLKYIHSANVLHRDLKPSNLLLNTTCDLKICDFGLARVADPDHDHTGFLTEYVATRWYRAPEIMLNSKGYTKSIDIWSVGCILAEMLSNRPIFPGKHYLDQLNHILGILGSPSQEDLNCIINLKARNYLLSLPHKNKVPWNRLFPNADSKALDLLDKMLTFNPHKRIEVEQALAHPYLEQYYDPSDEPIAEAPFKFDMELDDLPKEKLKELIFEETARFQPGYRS
How it was run: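 Cell-free recombinant human MAPK1 enzymatic assay, fluorescence/electrophoretic mobility shift read at 1 h; loss of signal vs DMSO. Primary screen in duplicate at 25 uM; actives (e.g. ≥30% inhibition) run as concentration-response up to 50 uM.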

[10] = target: rat Monoamine Oxidase, MAO-B, Central (MAOBC), Maob (gene 25750) (UniProt P19643); experiment: NVS_ENZ_rMAOBC: NovaScreen (NVS) Enzymatic Assay for rat Monoamine Oxidase, MAO-B, Central (MAOBC) (AID 2283238)
Chain of rat Monoamine Oxidase, MAO-B, Central (MAOBC), Maob (gene 25750) (P19643 whole entry, looked up): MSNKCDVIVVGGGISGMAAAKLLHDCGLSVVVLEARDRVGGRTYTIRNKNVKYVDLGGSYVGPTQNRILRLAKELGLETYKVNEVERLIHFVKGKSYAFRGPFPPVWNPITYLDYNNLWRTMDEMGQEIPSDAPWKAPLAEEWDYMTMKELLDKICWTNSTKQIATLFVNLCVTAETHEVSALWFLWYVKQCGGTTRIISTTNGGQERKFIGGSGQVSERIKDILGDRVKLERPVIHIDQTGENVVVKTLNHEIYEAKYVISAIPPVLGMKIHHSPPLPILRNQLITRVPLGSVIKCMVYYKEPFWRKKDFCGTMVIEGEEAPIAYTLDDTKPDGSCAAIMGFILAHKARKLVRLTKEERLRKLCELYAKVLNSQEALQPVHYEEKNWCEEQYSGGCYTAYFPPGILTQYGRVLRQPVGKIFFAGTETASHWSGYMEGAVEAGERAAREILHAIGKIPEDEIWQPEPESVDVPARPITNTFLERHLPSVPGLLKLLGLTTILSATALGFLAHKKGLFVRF
How it was run: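 MAO-B activity in rat brain tissue preparation, cell-free, measured radiometrically by scintillation counting 1.17 h after dosing. Screened in duplicate at 25 uM; actives then in concentration-response up to 50 uM. Loss of signal versus DMSO scored.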

[11] = target: rat Monoamine Oxidase, MAO-B, Peripheral (MAOBP), Maob (gene 25750) (UniProt P19643); experiment: NVS_ENZ_rMAOBP: NovaScreen (NVS) Enzymatic Assay for rat Monoamine Oxidase, MAO-B, Peripheral (MAOBP) (AID 2283242)
Chain of rat Monoamine Oxidase, MAO-B, Peripheral (MAOBP), Maob (gene 25750) (P19643 whole entry, looked up): as above

[12] = target: human Neonicotinoid receptor (NNR), CHRNA2 (gene 1135) (UniProt Q15822); experiment: NVS_LGIC_hNNR_NBungSens: NovaScreen (NVS) Ligand-Gated Ion Channel Assay for human Neonicotinoid receptor (NNR) (AID 2283313)
How it was run: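 Radioligand displacement on human neuroblastoma membranes, 2 h, filter-based scintillation counting. Primary screen in duplicate at 25 uM; chemicals passing threshold (e.g. 30% inhibition) run singleton concentration-response to 50 uM; loss of binding fitted versus DMSO.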

[13] = target: Norway rat Vesicular Monoamine Transporter (VMAT2), neurotransmitter transporter, Slc18a2 (gene 25549) (UniProt Q01827); experiment: NVS_TR_rVMAT2: NovaScreen (NVS) Transporter Assay for Norway rat Vesicular Monoamine Transporter (VMAT2), neurotransmitter transporter (AID 2283376);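 also: actives lower the bound radioligand signal below the DMSO level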
Chain of Norway rat Vesicular Monoamine Transporter (VMAT2), neurotransmitter transporter, Slc18a2 (gene 25549) (Q01827 whole entry, looked up): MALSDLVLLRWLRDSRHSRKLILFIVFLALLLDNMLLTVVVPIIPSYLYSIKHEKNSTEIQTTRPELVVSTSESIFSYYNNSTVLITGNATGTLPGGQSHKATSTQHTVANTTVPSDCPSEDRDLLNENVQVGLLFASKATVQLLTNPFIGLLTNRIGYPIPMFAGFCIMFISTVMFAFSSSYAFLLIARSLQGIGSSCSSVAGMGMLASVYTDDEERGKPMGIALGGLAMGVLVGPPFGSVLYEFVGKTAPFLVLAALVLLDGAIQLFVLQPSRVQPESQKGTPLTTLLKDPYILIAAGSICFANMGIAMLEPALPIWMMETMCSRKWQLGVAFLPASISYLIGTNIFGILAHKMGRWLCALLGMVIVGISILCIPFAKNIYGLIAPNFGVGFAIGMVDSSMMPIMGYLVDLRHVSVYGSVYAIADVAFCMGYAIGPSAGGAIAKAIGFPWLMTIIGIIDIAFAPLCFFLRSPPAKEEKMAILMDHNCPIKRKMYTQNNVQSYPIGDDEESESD
How it was run: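 Radioligand displacement binding on rat forebrain tissue preparation, filter-based scintillation read-out 1 hour after dosing. Primary screen in duplicate at 25 uM, then concentration series for actives; loss of signal versus DMSO.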

[14] = target: human p21 Activated Kinase 4 (PAK4), PAK4 (gene 10298) (UniProt O96013); experiment: NVS_ENZ_hPAK4: NovaScreen (NVS) Enzymatic Assay for human p21 Activated Kinase 4 (PAK4) (AID 2283189)
How it was run: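 Cell-free recombinant human PAK4 activity assay; fluorescent substrate and product separated by electrophoretic mobility shift, read 1 h after dosing. Initially tested in duplicate at 25 uM, relative to DMSO baseline.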

[15] = target: bovine Gamma-Aminobutyric Acid Type A Receptor BDZ, alpha 1 site (GABARa1), GABRA1 (gene 780973) (UniProt P08219); experiment: NVS_LGIC_bGABARa1: NovaScreen (NVS) Ligand-Gated Ion Channel Assay for bovine Gamma-Aminobutyric Acid Type A Receptor BDZ, alpha 1 site (GABARa1) (AID 2283321)
How it was run: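 Radioligand competition binding on bovine cortical membranes, 0.75 h, filter-based scintillation counting. Primary single concentration 25 uM in duplicate; actives rerun in concentration-response to 50 uM max. Loss of signal fitted versus DMSO.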

[16] = target: rat Acetylcholinesterase (AChE), Ache (gene 83817) (UniProt P37136); experiment: NVS_ENZ_rAChE: NovaScreen (NVS) Enzymatic Assay for rat Acetylcholinesterase (AChE) (AID 2283233)
How it was run: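 Rat brain membrane acetylcholinesterase activity measured colorimetrically 0.33 h after compound addition, loss of signal relative to DMSO. Primary screen in duplicate at 25 uM; actives re-run as concentration-response with 50 uM top concentration.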

[17] = system: rat Monoamine Oxidase, MAO-A, Central (MAOAC), gene 29253; experiment: NVS_ENZ_rMAOAC: NovaScreen (NVS) Enzymatic Assay for rat Monoamine Oxidase, MAO-A, Central (MAOAC) (AID 2283243);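 also: potency refers to inhibition seen as signal drop below DMSO baseline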
How it was run: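 Rat brain tissue extract used as enzyme source in a cell-free radiometric assay, read by scintillation counting 1.5 hours after dosing. Loss of signal relative to DMSO baseline scored; primary screen at 25 uM in duplicate, actives followed up in concentration series.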

O=C(O)C1(C(=O)Nc2ccc(Cl)cc2Cl)CC1
AC50 [1]: 7.12 µM (active) | AC50 [2]: 18.3 µM (active) | AC50 [3]: 3.91 µM (active) | AC50 [4]: 10.1 µM (active) | outcome [5]: inactive | outcome [6]: inactive

CCc1nc(N)nc(N)c1-c1ccc(Cl)cc1
outcome [7]: inactive | outcome [8]: inactive

COc1ccc(OC(F)(F)F)cc1CN[C@H]1CCCN[C@H]1c1ccccc1
outcome [1]: inactive | outcome [2]: inactive | outcome [9]: inactive | outcome [8]: inactive | outcome [5]: inactive | outcome [10]: inactive | AC50 [11]: 36.5 µM (active) | AC50 [12]: 25 µM (active)

CS(=O)(=O)c1ccc([C@@H](CC2CCCC2)C(=O)Nc2cnccn2)cc1Cl
outcome [7]: inactive | AC50 [13]: 7.12 µM (active)

Cc1[nH]nc2c1N=C(c1ccccc1Cl)c1cc([N+](=O)[O-])ccc1N2
AC50 [1]: 17 µM (active) | AC50 [2]: 41.4 µM (active) | AC50 [14]: 9.53 µM (active) | outcome [5]: inactive | AC50 [15]: 2.29 µM (active)

N=C(N)c1ccc(OCCCCCOc2ccc(C(=N)N)cc2)cc1
AC50 [7]: 19.3 µM (active) | outcome [2]: inactive | AC50 [16]: 21.9 µM (active) | AC50 [10]: 0.0798 µM (active) | AC50 [11]: 0.905 µM (active) | AC50 [17]: 0.203 µM (active) | AC50 [13]: 5.98 µM (active)

— PubChem BioAssay (EPA / NIEHS)
